According to PubChem BioAssay AID492997 (Johns Hopkins Ion Channel Center, 2010):
Out of some 4,900 compounds screened, about 2,000 (41%) were called active.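 How the source made its calls: active means thallium signal drop beyond 5 SD of the untreated control mean, on both duplicate plates; inactive means the rest.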 So high a share suggests a set chosen from earlier hits. Not all results are given here.

Assay: thallium flux in non-induced HEK293 cells, confirmation, counter-screen for KCNK9 inhibitor project, cell-based, second counter screen, non-induced KCNK9-HEK293 (AID 492997);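 on inhibition: plate controls were buffer only IC0 wells for no effect and SID17386958 at its maximal inhibitory level for full effect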
Conditions: non-induced KCNK9-HEK293, FluxOR thallium flux, at 10 µM; stronger effect = higher value

Row | Structure (SMILES) | inhibition
1 | Cc1ccc(C(=O)c2c(NC(=O)c3ccncc3)sc3c2CCCC3)cc1 | inactive
2 | COc1ccc(C2Nc3ccccc3C(=O)N2Cc2ccccc2)cc1Cn1nnc2ccccc21 (configuration not stated) | 39% (active)
3 | C=CCc1cc(S(=O)(=O)c2ccc(O)c(CC=C)c2)ccc1O | 26% (active)
4 | CCOC(=O)C1(CCOc2ccccc2)CCN(Cc2cc(OC)c(O)cc2Cl)CC1 | inactive
5 | O=C(Nc1ccccc1[N+](=O)[O-])C1C(c2ccccc2)=C1c1ccccc1 | 26% (active)
6 | CC1=C/C(=N\OS(=O)(=O)c2ccccc2)C=CC1=O | inactive
7 | COC(=O)c1cc(NC2c3ccccc3C(=O)N2c2ccc(Cl)cn2)cc(C(=O)OC)c1 (configuration not stated) | 28.5% (active)
8 | O=C1/C(=C/c2ccc(F)cc2)SC(=S)N1NS(=O)(=O)c1ccccc1 | inactive
9 | COc1cccc(CN(C)C(=O)CC23CC4CC(CC(C4)C2)C3)c1OC | inactive
10 | O=C(NC1Cc2ccccc2C1)c1cc(COc2cccc(C(F)(F)F)c2)on1 | 28% (active)
11 | CCCCCn1c(=O)c(C(=O)OCC)c(Cl)c2ccccc21 | 40.5% (active)
12 | COc1ccc(-c2noc(CSc3ccc(C)cc3)n2)cc1 | inactive
13 | CCOC(=O)Cc1cc(=O)[nH]c(=O)[nH]1 | inactive
14 | COc1cccc2cc(C(C)N(CCCN3CCOCC3)C(=O)Nc3ccc(Cl)cc3)oc12 (configuration not stated) | 28.5% (active)
15 | Cc1ccc(OCc2cc(C(=O)N(C)CCc3ccccc3)no2)cc1C | inactive
16 | COc1cccc(NC(=S)N(CCc2c(C)[nH]c3ccccc23)Cc2ccco2)c1 | 30% (active)
17 | CCOC(=O)c1c(NC(=O)CSc2cn(CC)c3ccccc23)sc2c1CCC2 | inactive
18 | O=C1c2ccccc2C2=Nc3ccccc3SC(c3ccccc3F)C12 (configuration not stated) | 45.5% (active)
19 | CCN(CC)S(=O)(=O)c1ccc(N(C)Cc2ccc(C(F)(F)F)cc2)nc1 | 39.5% (active)
20 | Clc1ccc(Cl)c(Oc2ccc(Oc3nc(Cl)ccc3Cl)cc2)n1 | inactive
21 | CCOC(=O)C(C)Sc1nc2ccccc2c(=O)n1CC1CCCCC1 (configuration not stated) | 31.5% (active)
22 | O=C(CNCCC1=CCCCC1)Nc1ccccc1N1CCCCCC1 | 38.5% (active)
23 | Cc1ccc(Cn2ccc(NC(=O)c3cc(C(C)C)on3)n2)cc1 | inactive
24 | O=S(=O)(Nc1cccc(Oc2ccc(Cl)cc2)n1)c1ccc(F)cc1 | inactive
25 | COc1ccc(C(=O)NN2C(=O)C3C(c4ccccc4)C=CC(c4ccccc4)C3C2=O)cc1 (configuration not stated) | inactive
26 | O=C(COC(=O)c1ccccc1)Nc1ccccc1Sc1ccccc1 | 34.5% (active)
27 | COc1ccc(CCNc2ncnc3c2nnn3Cc2ccccc2)cc1 | inactive
